Data taken from PubChem BioAssay (NCATS).
Records with an inconclusive call do not appear. Activity calls are given as the source filed them. Unless noted, calls come from the whole dose curve; as a rule, active = well fitted curve in the direction sought with a large enough effect; inconclusive = small, poorly fitted or top-dose-only effect, or another doubt; inactive = no such curve, though single readings can be large; an effect the other way counts as inactive or inconclusive.

Key:
[1] = qHTS assay for small molecule agonists of the antioxidant response element (ARE) signaling pathway measured by Nrf2-dependant transcriptional activity - cell viability counter screen (AID 720653; active = well fitted curve in the direction sought with a large enough effect in the repeat runs; an effect the other way counts as inactive or inconclusive; note: % is set by controls: 0 for no effect and ±100 for the full control effect); details: ARE-bla HepG2 viability, CellTiter-Glo ATP luminescence, 16 h; max response: active compounds read low
Method in brief: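 Cytotoxicity counter screen: intracellular ATP quantified by CellTiter-Glo luminescence in the same ARE-bla HepG2 plates, after 16 h compound exposure and a 2 h beta-lactamase substrate step.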

[2] = qHTS assay for cell viability of HEK293 cells (AID 743288); details: ATP luminescence (CellTiter-Glo), 18 h, active compounds read low; note: % is set by controls: 0 for no effect and ±100 for the full control effect; nearly all actives have a fitted effect of over 50% in size
Method in brief: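 Environmental chemicals tested in qHTS format against parental HEK293 cells; 18 h treatment, 37 C; read-out ATP luminescence (CellTiter-Glo), 30 min RT development.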

[3] = qHTS assay for cell viability of the p53RE-bla HCT-116 cell line (AID 743292); note: % is set by controls: 0 for no effect and ±100 for the full control effect; nearly all actives have a fitted effect of over 55% in size
Method in brief: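 Viability of compound-treated p53RE-bla HCT-116 cells is taken from ATP-dependent luciferase luminescence. Treatment lasts 16 h at 37 C after a 5 h settling period; detection follows 30 min at room temperature.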

[4] = qHTS assay for measurement of the activity of small molecule inhibitors on Zika virus induced Caspase-3 activity in human iPSC derived neural progenitor cells (hNPCs) (AID 1224857); note: % of control where 0% means no effect; nearly all actives have a fitted effect of over 65% in size
Method in brief: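 Values are percent inhibition of virus-induced caspase-3/7 signal, scaled between uninfected cells and ZIKV-infected cells. Infection used 2 FFU/cell for 6 h after 1 h compound exposure.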

[5] = qHTS assay for measurement of the activity of small molecule inhibitors on Zika virus induced Caspase-3 activity in human astrocytoma cells (AID 1224859);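 note: plate controls were ZIKV-infected untreated cells for no effect and uninfected cells for full effect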
Method in brief: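 Compound added 1 h pre-infection; ZIKV 2 FFU/cell on SNB-19 cells, 6 h, 37 C/5% CO2. Caspase-Glo 3/7 luminescence; values as % inhibition of ZIKV-induced caspase activity.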

[6] = P-glycoprotein substrates identified in KB-8-5-11 adenocarcinoma cell line, qHTS therapeutic library screen (AID 1346987); note: nearly all actives have a fitted effect of over 65% in size
Method in brief: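 KB-8-5-11, a colchicine-selected P-gp-overexpressing KB-3-1 subline, was grown without colchicine for the assay. Cells were seeded at 500 cells/well, dosed in concentration-response and incubated 72 h at 37 degree C, 5% CO2. Viability was read by CellTiter-Glo luminescence.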

[7] = qHTS for Activators of Parkin Expression: LOPAC Validation Assay (FLuc Reporter) (AID 720573;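 note: 0% = DMSO and 100% = positive control compounds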)
Method in brief: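 FLuc luminescence read-out from a neuronal line expressing a Parkin-promoter-driven coincidence reporter. Cells treated 24 h at 37 C, 5% CO2 with compounds at 7 concentrations; signal increase normalized to DMSO and positive control.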

[8] = molecular target: T1, Hexokinase-4 (Homo sapiens) + Glucokinase regulatory protein (Homo sapiens) (UniProt P35557+Q14397); test: qHTS assay for inhibitors of recombinant human GCK-GKRP interaction: Diaphorase-coupled assay (AID 743205)
T1 sequence (P35557 whole entry, looked up): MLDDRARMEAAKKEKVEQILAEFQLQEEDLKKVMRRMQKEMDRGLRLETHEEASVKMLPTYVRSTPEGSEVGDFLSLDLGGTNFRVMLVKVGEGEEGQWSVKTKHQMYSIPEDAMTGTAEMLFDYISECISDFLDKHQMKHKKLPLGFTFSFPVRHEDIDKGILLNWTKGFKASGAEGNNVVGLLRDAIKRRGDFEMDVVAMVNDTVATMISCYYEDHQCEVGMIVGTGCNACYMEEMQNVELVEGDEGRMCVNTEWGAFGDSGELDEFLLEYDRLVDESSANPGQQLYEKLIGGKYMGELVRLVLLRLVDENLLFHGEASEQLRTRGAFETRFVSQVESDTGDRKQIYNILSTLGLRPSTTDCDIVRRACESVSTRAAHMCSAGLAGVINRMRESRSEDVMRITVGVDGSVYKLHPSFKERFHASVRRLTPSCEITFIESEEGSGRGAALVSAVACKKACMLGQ
T1 sequence (Q14397 whole entry, looked up): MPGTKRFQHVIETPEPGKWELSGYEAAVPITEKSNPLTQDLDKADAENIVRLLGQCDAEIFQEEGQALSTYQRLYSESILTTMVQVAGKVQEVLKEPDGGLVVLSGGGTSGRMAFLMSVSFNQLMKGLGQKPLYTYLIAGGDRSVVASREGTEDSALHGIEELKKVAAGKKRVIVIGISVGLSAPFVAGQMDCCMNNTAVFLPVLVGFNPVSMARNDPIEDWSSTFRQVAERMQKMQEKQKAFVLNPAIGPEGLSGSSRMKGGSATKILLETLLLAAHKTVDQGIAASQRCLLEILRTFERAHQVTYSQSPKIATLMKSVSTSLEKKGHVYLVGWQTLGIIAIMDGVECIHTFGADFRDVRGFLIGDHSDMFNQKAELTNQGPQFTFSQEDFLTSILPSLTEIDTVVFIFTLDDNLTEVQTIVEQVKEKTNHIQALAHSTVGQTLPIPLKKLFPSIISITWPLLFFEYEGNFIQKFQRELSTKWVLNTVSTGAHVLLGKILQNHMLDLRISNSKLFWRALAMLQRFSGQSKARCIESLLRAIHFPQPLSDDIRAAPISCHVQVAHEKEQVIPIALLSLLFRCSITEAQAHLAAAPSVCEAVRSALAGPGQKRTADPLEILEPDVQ
Method in brief: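 Resorufin fluorescence (525/590 nm), read each minute over 30 min, reports GCK activity coupled via G6PDH and diaphorase. Reaction: 10 nM GST-GCK, 10 nM FLAG-GKRP, 5 mM glucose, 0.4 mM ATP, 0.15 mM NADP+, 0.1 mM resazurin.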

[9] = molecular target: T1, Hexokinase-4 (Homo sapiens) + Glucokinase regulatory protein (Homo sapiens); test: qHTS assay for inhibitors of recombinant human GCK-GKRP interaction: ADP-Glo assay (AID 743206);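 note: plate controls were DMSO plus enzyme for no effect and no enzyme for full effect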
Method in brief: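 GST-GCK and FLAG-GKRP (15 nM each in the dispensed mix, with 2 uM S6P) react with 0.4 mM ATP and 5 mM glucose (final) in Hepes pH 7.6 for 60 min at room temperature. ADP is measured by ADP-Glo luminescence.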

[10] = molecular target: T1, Hexokinase-4 (Homo sapiens) + Glucokinase regulatory protein (Homo sapiens); test: qHTS assay for inhibitors of recombinant human GCK-GKRP interaction: HTRF assay (AID 743207);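 note: 0% = DMSO with GCK present and -100% = DMSO wells lacking GCK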
Method in brief: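 HTRF read-out (ex 320 nm; 615/665 nm emission) after 60 min RT equilibration of 5 nM GST-GCK, 5 nM FLAG-GKRP, 2 uM S6P, compound and anti-FLAG/anti-GST detection antibodies; signal normalized between DMSO wells with and without GCK.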

[11] = qHTS Assay for Identifying Gametocytocidal Compounds (AID 743244);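 note: % is set by controls: 0 for no effect and ±100 for the full control effect; actives lower the fluorescent signal which means gametocytes are killed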; details: P. falciparum 3D7 stage III-V gametocytes, alamarBlue, 72 h; max response: active compounds read low
Method in brief: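 Stage III–V gametocytes of P. falciparum 3D7 were seeded at 20,000 cells/well onto pre-dispensed compounds. After 72 h, 37 °C, 5% CO2, alamarBlue was added for another 24 h.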

[12] = Natriuretic polypeptide receptor (hNpr1) antagonism - Pilot counterscreen GloSensor control cell line (AID 1347045; calls by dose curve; note: series mostly up to about 38 µM; % is set by controls: 0 for no effect and ±100 for the full control effect)
Method in brief: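 HEK293 cGMP GloSensor cells preloaded 2 h with 2% GloSensor reagent, then compound 30 min before baseline luminescence read. Stimulated with 50 uM sodium nitroprusside, 20 min at room temperature, then read again; counterscreen for Npr1 antagonism.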

CN1C(=O)c2ccccc2C1=O
inactive: max response [1] -2.52% | max response [2] -9.41% | Potency [3] | Potency [4] | outcome [5] | Potency [6]

Cc1c(C)c2c(c(C)c1OC(=O)CCC(=O)OCCO)CC[C@@](C)(CCC[C@H](C)CCC[C@H](C)CCCC(C)C)O2
inactive: Potency [4] | outcome [5] | Potency [6]

Brc1ccc([C@H]2CN3CCSC3=N2)cc1
inactive: outcome [7] | outcome [8] | outcome [9] | outcome [10] | max response [11] 13.2% | Potency [4] | outcome [5] | Potency [6] | Potency [12]

O=C1NC(c2cccc([N+](=O)[O-])c2)=CCN1c1ccccc1O
inactive: outcome [7] | outcome [8] | outcome [9] | outcome [10] | max response [11] 21.2% | Potency [4] | outcome [5] | Potency [6] | Potency [12]

O=C(O)[C@H](O)[C@@H](O)[C@H](O[C@@H]1O[C@H](CO)[C@H](O)[C@H](O)[C@H]1O)[C@H](O)CO
inactive: max response [11] -7.07% | Potency [4] | outcome [5] | Potency [6]

CC(=O)OCC[N+](C)(C)C
inactive: max response [11] 0.348% | Potency [4] | outcome [5] | Potency [6]

CO[C@@]1(NC(=O)CSC[C@@H](N)C(=O)O)C(=O)N2C(C(=O)O)=C(CSc3nnnn3C)CS[C@@H]21
inactive: max response [11] 3.25% | Potency [4] | outcome [5] | Potency [6]

CC(C)C[C@H](NC(=O)CNC(=O)[C@H](Cc1ccc(O)cc1)NC(=O)[C@H](CO)NC(=O)[C@H](Cc1c[nH]c2ccccc12)NC(=O)[C@H](Cc1cnc[nH]1)NC(=O)[C@@H]1CCC(=O)N1)C(=O)N[C@@H](CCCN=C(N)N)C(=O)N1CCC[C@H]1C(=O)NCC(N)=O (stereo in doubt)
inactive: max response [11] -1.4% | Potency [4] | outcome [5] | Potency [6]

CC(C)OC(=O)c1cc2c(OCC(O)CNC(C)(C)C)cccc2[nH]1 (stereo not given)
inactive: max response [11] 0.786% | Potency [4] | outcome [5] | Potency [6]

CC1c2ccccc2CN1NC(=O)c1ccc(Cl)c(S(N)(=O)=O)c1 (stereo not given)
inactive: max response [11] 33.5% | Potency [4] | outcome [5] | Potency [6]

OCCc1ccccc1
inactive: max response [11] 0.746% | Potency [4] | outcome [5] | Potency [6]

OC[C@]1(O)OC[C@@H](O)[C@H](O)[C@@H]1O
inactive: max response [11] 13.1% | Potency [4] | outcome [5] | Potency [6]

Nc1c[n+](N2CCOCC2)no1
inactive: max response [11] 2.15% | Potency [4] | outcome [5] | Potency [6]

O=C(O)c1[nH]n(-c2ccc(S(=O)(=O)O)cc2)c(=O)c1N=Nc1ccc(S(=O)(=O)O)cc1
inactive: max response [11] -0.65% | Potency [4] | outcome [5] | Potency [6]

Cc1nc([N+](=O)[O-])cn1-c1ccc([N+](=O)[O-])cc1
inactive: max response [11] 9.29% | Potency [4] | outcome [5] | Potency [6]

CN(C(=O)C(Cl)Cl)c1ccc(OC(=O)c2ccco2)cc1
inactive: max response [11] 8.61% | Potency [4] | outcome [5] | Potency [6]
